According to the supplement of paper PMC6555819:

Legend:
Experiment in all cases: PBM binding z-score (relative to random genomic background probes); higher = stronger binding; sequences stand for … in GC…GCGATTGACAGCGTAGAATGAAGG
[1] = system: FXR:RXRa (NR concentration 270 nM, RXRa partner concentration 90 nM)
Outline: (§1)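 Random background probes are the reference for binding z-scores. These scores derive from regression-normalized fluorescence on custom Agilent 4×180K protein-binding microarrays incubated 1 h with ligand-free nuclear receptor dimers. Binding was detected with antibodies against each partner (one per run).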

[2] = system: LXRa:RXRa (NR concentration 270 nM, RXRa partner concentration 90 nM)
Outline: as §1

[3] = system: LXRa homodimer (NR concentration 270 nM)
Outline: as §1

[4] = system: LXRb:RXRa (NR concentration 270 nM, RXRa partner concentration 90 nM)
Outline: as §1

[5] = system: LXRb homodimer (NR concentration 270 nM)
Outline: as §1

[6] = system: PPARa:RXRa (NR concentration 270 nM, RXRa partner concentration 90 nM)
Outline: as §1

[7] = system: PPARg:RXRa (NR concentration 180 nM, RXRa partner concentration 90 nM)
Outline: as §1

[8] = system: PPARg:RXRa 270nM:90nM, anti-RXR (NR concentration 270 nM, RXRa partner concentration 90 nM)
Outline: as §1

[9] = system: PPARg:RXRa 30nM:10nM, anti-RXR (NR concentration 30 nM, RXRa partner concentration 10 nM)
Outline: as §1

[10] = system: PPARg:RXRa 90nM:30nM, anti-RXR (NR concentration 90 nM, RXRa partner concentration 30 nM)
Outline: as §1

[11] = system: PPARg:RXRa DBDmut IVT, anti-RXR (DBD mutation: RXRa K156A/R161A, NR concentration 270 nM, RXRa partner concentration 90 nM)
Outline: as §1

[12] = system: PPARg:RXRa IVT, anti-PPARg (NR concentration 270 nM, RXRa partner concentration 90 nM)
Outline: as §1

[13] = system: PPARg DBDmut:RXRa IVT, anti-PPARg (DBD mutation: PPARg1 K132A/R137A, NR concentration 270 nM, RXRa partner concentration 90 nM)
Outline: as §1

[14] = system: PPARg DBDmut IVT, anti-PPARg (DBD mutation: PPARg1 K132A/R137A, NR concentration 270 nM)
Outline: as §1

[15] = system: PPARg homodimer (NR concentration 180 nM)
Outline: as §1

[16] = system: PXR:RXRa (NR concentration 270 nM, RXRa partner concentration 90 nM)
Outline: as §1

[17] = system: PXR homodimer (NR concentration 270 nM)
Outline: as §1

[18] = system: RARa:RXR (NR concentration 270 nM, RXRa partner concentration 90 nM)
Outline: as §1

[19] = system: RARa homodimer (NR concentration 270 nM)
Outline: as §1

[20] = system: RARb:RXRa (NR concentration 270 nM, RXRa partner concentration 90 nM)
Outline: as §1

Sequence	PBM binding z-score [1]	PBM binding z-score [2]	PBM binding z-score [3]	PBM binding z-score [4]	PBM binding z-score [5]	PBM binding z-score [6]	PBM binding z-score [7]	PBM binding z-score [8]	PBM binding z-score [9]	PBM binding z-score [10]	PBM binding z-score [11]	PBM binding z-score [12]	PBM binding z-score [13]	PBM binding z-score [14]	PBM binding z-score [15]	PBM binding z-score [16]	PBM binding z-score [17]	PBM binding z-score [18]	PBM binding z-score [19]	PBM binding z-score [20]
ATCTTTAGGTAAAGTTCAGTGAAAGATCGATAGA	0.994	1.72	1.25	1.18	0.781	1.87	2.25	3.13	1.43	2.95	1.08	1.4	0.514	1.26	0.959	2.02	1.36	1.27	0.483	2.65
CCTCGGAGGACAACAGGAGGTCAGAGCAGCCAGA	1.3	1.9	1.9	1.4	-0.432	2.01	0.586	0.217	-0.349	-0.371	-0.204	0.388	-0.931	-1.16	1.41	2.05	0.438	2.23	0.698	2.87
TCGGCTAGGTCAACGATGGTCAGCTAATCTGCTA	3.23	2.31	-0.307	1.72	-0.717	3.14	1.75	2.37	1.62	2.03	3.13	3.06	-0.836	-0.603	1.19	1.58	-0.468	2.04	-0.329	3.97
ATCGAAAGGCCGTGAGGTGAGTATACAGAAAGGC	0.424	0.135	-0.0346	-0.0132	-0.426	0.369	0.827	0.177	0.199	-0.0286	-0.822	0.492	0.487	1.17	-0.238	0.0278	-0.0636	0.885	0.0649	1.68
CCTCGGAGGACAACAGGAGGTCAGAGATGCCAGA	1.06	1.85	2.02	1.36	-0.479	2.08	0.895	0.272	-0.499	-0.289	-0.0162	0.314	-0.377	-1.49	1.1	2.04	0.508	2.05	0.885	2.8
CGAACGGGGGCATGAGTTGATAGCAAATGCCGAT	3.26	2.81	0.42	4.42	6.73	3.99	2.63	4.68	2.82	3.84	3.7	5.31	8.66	10	2.78	3.06	1.34	2.78	0.977	2.79
AACTCTAGGTAAAGATAGTTCAGTGAATGCAAAT	0.28	3.96	0.498	0.633	-0.176	0.465	0.601	0.353	0.0247	0.245	2.43	1.47	1.03	0.24	0.547	0.755	0.513	0.462	0.929	0.576
ATCTCGAGGTAAAGTTCAGTGAAAGATCGATAGA	1.3	1.92	1.04	1.29	0.424	2.4	2.53	3.53	1.91	3.69	0.243	1.24	0.853	0.574	1.21	2.17	1.44	1.34	0.469	2.86
AGAACGAGGGCACGCTTAGTTGATAGCAGAGTAG	0.731	0.538	-0.173	0.495	-0.638	2.26	2.16	1.86	0.46	1.5	4.36	4.09	0.457	0.676	0.226	0.718	-0.259	1.06	-0.203	2.66
